For 2 sequences, binding signal results are on record in PMC7862700, “An all-to-all approach to the identification of sequence-specific readers for epigenetic DNA modifications on cytosine”.

Assay in all cases: DAPPL (digital affinity profiling via proximity ligation, sequencing); 10 mM Tris-HCl pH 7.5, 50 mM NaCl, 1 mM DTT, 4% glycerol, room temperature, 30 min; GST-TFs on glutathione beads, 16-mer random dsDNA library, 0.1% formaldehyde crosslink after washing; high values mean tight binding
What all share (conditions): protein: recombinant; tags: N-terminal GST; dsDNA, one strand shown

In one test the target is T1, ELK3 (Homo sapiens, UniProt P41970 1-407).
T1 sequence: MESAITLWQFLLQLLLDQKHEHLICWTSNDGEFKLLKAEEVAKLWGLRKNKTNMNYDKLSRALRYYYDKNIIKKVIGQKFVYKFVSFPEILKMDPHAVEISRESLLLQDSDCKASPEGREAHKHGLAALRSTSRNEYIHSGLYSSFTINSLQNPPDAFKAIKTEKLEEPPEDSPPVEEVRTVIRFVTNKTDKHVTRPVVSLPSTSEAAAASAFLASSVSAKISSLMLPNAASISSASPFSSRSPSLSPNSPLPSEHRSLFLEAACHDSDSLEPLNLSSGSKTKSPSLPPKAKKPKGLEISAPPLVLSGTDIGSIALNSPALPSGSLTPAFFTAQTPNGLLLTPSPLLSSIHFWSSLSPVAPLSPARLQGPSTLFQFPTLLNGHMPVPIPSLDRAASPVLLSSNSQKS
In outline:
(§1)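 A tag-only sample was pooled with DNA-barcoded human transcription factors that had been expressed in yeast as GST fusions and captured on glutathione beads. The pools were incubated for 30 min at room temperature with 200 nmole of a random double-stranded 16-mer DNA library in Tris/NaCl/DTT/glycerol buffer, then washed, crosslinked with 0.1% formaldehyde, proximity-ligated (BsaI/T4 ligase, 1 h, 37 °C), PCR-amplified and sequenced on an Illumina NextSeq500. Binding signal is each hexamer's read frequency for a factor divided by its frequency for the tag-only sample.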

The target in another test is T2, SPIC (Homo sapiens, UniProt Q8N5J4 1-248).
T2 sequence: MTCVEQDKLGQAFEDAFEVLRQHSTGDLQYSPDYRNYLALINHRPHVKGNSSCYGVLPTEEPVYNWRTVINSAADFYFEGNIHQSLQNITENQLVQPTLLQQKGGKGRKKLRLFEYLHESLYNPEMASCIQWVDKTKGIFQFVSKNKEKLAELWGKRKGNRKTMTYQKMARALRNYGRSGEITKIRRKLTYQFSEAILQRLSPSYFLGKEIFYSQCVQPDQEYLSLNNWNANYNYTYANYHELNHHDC
The gist of the method:
as §1

The target of a further test is ELF4 (Homo sapiens, UniProt Q99607 1-663). The gist of the method:
as §1

The next test deals with T3, ELK4 (Homo sapiens, UniProt P28324-2 1-405).
T3 sequence: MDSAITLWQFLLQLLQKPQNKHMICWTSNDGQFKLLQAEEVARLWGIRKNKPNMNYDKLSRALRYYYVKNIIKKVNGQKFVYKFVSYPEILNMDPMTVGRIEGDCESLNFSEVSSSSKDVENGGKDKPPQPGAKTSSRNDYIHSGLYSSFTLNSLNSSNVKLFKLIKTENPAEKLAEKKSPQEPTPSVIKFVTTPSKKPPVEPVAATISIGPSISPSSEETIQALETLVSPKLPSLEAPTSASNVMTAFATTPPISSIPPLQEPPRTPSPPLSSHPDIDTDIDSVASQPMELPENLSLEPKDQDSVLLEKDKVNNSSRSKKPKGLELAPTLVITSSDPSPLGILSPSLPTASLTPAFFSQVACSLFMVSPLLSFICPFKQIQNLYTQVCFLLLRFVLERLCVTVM
The gist of the method:
as §1

The next test concerns the target T4, ERF (Homo sapiens, UniProt P50548 1-548).
T4 sequence: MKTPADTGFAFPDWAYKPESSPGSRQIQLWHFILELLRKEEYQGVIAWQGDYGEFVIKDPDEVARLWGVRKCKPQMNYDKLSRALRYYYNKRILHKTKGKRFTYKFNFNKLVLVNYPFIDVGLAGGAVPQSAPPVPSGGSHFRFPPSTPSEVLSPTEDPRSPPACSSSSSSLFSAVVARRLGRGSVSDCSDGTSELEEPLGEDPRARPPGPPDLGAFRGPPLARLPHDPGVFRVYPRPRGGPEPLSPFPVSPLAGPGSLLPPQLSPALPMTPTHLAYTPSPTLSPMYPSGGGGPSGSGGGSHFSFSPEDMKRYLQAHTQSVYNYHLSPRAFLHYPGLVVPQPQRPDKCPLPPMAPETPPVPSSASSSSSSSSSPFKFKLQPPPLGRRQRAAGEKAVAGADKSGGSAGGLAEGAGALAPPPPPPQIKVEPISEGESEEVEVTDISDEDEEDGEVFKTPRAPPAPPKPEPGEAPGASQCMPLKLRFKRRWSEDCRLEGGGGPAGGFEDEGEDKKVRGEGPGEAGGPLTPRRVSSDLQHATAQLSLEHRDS
In outline: as §1

Another test concerns the target T5, ETV7 (Homo sapiens, UniProt Q9Y603 1-341).
T5 sequence: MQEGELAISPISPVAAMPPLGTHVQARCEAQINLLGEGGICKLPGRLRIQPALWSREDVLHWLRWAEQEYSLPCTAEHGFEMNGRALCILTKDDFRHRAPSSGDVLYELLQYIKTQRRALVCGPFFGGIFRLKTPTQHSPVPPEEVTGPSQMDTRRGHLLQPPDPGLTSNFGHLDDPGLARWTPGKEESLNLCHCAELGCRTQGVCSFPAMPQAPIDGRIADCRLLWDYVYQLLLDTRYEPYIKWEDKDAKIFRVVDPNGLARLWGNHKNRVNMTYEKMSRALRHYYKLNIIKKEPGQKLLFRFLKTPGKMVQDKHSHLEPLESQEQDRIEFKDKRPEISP
The gist of the method:
as §1

Another test deals with T6, GABPA (Homo sapiens, UniProt Q06546 1-454).
T6 sequence: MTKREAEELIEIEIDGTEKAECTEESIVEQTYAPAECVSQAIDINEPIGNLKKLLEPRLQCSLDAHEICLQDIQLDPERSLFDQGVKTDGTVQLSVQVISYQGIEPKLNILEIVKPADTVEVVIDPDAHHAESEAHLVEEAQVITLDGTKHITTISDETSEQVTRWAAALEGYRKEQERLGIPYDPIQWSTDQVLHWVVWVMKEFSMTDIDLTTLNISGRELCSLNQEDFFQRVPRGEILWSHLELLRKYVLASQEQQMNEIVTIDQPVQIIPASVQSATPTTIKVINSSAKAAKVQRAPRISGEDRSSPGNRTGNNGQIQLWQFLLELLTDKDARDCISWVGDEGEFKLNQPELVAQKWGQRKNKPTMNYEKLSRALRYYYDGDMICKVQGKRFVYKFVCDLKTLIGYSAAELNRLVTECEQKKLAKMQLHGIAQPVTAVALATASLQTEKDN
The gist of the method: as §1

For a further test, the target named is ELF1 (Homo sapiens, UniProt P32519 1-619). The gist of the method:
as §1

Another test has as its target T7, EHF (Homo sapiens, UniProt Q9NZC4 1-300).
T7 sequence: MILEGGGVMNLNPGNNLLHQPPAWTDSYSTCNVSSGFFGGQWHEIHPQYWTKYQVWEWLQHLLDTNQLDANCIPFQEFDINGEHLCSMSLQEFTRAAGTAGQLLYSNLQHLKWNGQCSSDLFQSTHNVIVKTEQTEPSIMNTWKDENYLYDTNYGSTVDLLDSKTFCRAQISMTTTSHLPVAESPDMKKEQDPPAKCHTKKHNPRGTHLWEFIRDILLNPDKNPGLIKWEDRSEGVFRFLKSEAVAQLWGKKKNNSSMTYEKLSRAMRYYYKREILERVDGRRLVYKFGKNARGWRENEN
In outline:
as §1

A further test deals with SPIB (Homo sapiens, UniProt Q01892 1-262). In outline:
as §1

In the next test the target is T8, ELF3 (Homo sapiens, UniProt P78545 1-371).
T8 sequence: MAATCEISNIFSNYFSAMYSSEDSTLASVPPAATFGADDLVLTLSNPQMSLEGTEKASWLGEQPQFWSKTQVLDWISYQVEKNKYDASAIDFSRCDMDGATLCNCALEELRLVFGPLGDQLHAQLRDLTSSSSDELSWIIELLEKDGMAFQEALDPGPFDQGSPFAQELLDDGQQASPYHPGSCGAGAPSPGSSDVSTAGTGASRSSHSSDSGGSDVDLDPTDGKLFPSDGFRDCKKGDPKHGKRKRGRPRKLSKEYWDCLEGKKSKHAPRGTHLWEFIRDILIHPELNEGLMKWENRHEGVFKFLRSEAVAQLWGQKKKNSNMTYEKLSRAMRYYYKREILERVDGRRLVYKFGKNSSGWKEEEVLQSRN
In outline:
as §1

The next test has as its target ETV1 (Homo sapiens, UniProt P50549 1-477). In outline: as §1
A further test deals with T9, ETV3L (Homo sapiens, UniProt Q6ZN32 1-361).
T9 sequence: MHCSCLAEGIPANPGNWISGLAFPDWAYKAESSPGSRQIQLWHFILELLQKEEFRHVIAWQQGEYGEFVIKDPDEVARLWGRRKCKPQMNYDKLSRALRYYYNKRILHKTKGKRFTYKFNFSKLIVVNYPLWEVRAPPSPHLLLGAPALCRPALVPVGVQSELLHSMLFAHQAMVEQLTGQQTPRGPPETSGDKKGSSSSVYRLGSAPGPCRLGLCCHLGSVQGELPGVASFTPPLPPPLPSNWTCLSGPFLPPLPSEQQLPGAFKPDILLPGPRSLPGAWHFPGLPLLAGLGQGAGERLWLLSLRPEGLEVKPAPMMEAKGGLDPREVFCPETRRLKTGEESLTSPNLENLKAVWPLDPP
In outline: as §1

In another test the target is T10, ETS2 (Homo sapiens, UniProt P15036 1-469).
T10 sequence: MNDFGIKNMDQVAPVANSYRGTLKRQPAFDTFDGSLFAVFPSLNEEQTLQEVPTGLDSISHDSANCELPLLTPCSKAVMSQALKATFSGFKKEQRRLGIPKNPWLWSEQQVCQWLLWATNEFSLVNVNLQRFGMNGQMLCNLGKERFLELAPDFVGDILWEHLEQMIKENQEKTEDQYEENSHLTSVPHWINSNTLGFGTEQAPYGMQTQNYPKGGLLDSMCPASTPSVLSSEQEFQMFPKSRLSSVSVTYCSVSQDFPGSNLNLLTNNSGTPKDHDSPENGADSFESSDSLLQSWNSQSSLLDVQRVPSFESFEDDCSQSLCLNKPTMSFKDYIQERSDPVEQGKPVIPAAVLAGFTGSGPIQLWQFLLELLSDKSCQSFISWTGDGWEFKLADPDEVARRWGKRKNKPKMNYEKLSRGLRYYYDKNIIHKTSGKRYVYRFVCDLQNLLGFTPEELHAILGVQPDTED
In outline:
as §1

The target of the next test is T11, SPDEF (Homo sapiens, UniProt O95238 1-335).
T11 sequence: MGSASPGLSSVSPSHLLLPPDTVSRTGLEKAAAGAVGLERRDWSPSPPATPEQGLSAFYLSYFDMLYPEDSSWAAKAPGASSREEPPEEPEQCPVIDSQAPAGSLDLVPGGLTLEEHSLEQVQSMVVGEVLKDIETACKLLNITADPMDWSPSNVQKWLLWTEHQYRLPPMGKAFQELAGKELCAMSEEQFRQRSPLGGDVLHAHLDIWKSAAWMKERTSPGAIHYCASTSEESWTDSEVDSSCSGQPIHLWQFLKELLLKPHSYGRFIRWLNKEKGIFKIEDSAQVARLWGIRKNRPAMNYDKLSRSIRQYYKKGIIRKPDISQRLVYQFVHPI
In outline:
as §1

Sequence of ELF4 (Q99607 whole entry): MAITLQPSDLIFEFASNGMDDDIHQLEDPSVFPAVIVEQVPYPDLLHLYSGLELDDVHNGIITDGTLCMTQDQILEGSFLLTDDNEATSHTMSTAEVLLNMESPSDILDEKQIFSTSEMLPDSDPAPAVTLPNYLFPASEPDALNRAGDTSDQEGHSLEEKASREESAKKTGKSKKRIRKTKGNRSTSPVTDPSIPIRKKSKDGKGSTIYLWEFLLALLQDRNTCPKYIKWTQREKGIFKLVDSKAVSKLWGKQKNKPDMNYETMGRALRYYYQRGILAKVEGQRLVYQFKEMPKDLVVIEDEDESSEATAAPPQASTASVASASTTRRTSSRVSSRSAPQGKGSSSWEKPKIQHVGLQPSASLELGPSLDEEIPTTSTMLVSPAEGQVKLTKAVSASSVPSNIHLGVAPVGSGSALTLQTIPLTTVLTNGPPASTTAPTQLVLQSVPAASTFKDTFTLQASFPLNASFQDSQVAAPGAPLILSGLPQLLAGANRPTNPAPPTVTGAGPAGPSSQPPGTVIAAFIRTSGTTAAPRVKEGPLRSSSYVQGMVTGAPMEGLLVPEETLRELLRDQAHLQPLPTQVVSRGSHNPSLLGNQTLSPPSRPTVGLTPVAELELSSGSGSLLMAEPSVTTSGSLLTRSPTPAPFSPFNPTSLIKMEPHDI
Sequence of ELF1 (P32519 whole entry): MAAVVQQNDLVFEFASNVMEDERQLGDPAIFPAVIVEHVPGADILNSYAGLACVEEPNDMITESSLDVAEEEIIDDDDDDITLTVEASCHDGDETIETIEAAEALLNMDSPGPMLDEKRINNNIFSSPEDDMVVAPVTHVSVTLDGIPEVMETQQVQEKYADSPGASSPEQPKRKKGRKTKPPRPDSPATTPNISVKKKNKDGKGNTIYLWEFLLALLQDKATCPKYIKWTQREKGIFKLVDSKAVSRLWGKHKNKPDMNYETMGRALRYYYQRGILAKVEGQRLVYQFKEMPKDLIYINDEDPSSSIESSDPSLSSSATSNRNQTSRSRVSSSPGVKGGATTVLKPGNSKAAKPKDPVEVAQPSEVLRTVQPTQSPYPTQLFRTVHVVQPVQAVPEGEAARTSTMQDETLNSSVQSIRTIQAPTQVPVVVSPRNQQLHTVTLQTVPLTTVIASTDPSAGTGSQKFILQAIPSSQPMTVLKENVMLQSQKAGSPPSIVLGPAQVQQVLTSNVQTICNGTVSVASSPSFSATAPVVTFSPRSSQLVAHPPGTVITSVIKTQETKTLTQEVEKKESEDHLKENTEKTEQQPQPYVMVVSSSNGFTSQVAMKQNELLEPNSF
Sequence of SPIB (Q01892 whole entry): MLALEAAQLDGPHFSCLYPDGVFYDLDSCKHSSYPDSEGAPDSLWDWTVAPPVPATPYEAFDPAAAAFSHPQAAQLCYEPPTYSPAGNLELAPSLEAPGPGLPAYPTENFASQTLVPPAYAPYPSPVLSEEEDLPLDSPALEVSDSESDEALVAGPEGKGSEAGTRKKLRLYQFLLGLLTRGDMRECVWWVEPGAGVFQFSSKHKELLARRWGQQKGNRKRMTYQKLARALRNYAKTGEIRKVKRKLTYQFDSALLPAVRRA
Sequence of ETV1 (P50549 whole entry): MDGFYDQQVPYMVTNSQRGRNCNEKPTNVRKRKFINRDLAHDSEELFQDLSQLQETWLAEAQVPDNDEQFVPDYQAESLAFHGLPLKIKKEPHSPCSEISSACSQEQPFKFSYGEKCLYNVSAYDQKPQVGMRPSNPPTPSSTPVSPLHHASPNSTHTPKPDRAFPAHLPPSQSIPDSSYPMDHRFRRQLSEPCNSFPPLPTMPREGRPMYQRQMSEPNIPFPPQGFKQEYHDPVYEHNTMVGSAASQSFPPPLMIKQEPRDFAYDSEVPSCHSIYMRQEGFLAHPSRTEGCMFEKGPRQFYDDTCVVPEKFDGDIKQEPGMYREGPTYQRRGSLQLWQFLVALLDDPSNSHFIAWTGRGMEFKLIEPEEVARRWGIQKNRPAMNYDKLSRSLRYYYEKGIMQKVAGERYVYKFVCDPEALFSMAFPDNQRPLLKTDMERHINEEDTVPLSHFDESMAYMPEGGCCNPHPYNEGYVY

For TGAAGA, the binding signal in the test with ELK3 was 1.03 fold enrichment (6-mer frequency, TF over GST control); in the test with SPIC, 1.01 fold enrichment (6-mer frequency, TF over GST control); with ELF4, 1.01 fold enrichment (6-mer frequency, TF over GST control); in the test with ELK4 it was 1.02 fold enrichment (6-mer frequency, TF over GST control); with ERF it was 1.09 fold enrichment (6-mer frequency, TF over GST control); with ETV7 it was 1.04 fold enrichment (6-mer frequency, TF over GST control).
For the sequence GCTAGT, the binding signal is 1.06 fold enrichment (6-mer frequency, TF over GST control) with GABPA; 1.16 fold enrichment (6-mer frequency, TF over GST control) with ELF1; 1.08 fold enrichment (6-mer frequency, TF over GST control) with EHF; 1.09 fold enrichment (6-mer frequency, TF over GST control) with SPIB; 1.11 fold enrichment (6-mer frequency, TF over GST control) with ELK3; 1.2 fold enrichment (6-mer frequency, TF over GST control) in the test with SPIC. In addition, the binding signal in the test with ELF4 is 1.05 fold enrichment (6-mer frequency, TF over GST control); with ELK4, 1.07 fold enrichment (6-mer frequency, TF over GST control); with ELF3, 1.04 fold enrichment (6-mer frequency, TF over GST control); with ETV1 it was 1.02 fold enrichment (6-mer frequency, TF over GST control); with ERF, 1.01 fold enrichment (6-mer frequency, TF over GST control); in the test with ETV3L, 1 fold enrichment (6-mer frequency, TF over GST control). Moreover, the binding signal was 1.07 fold enrichment (6-mer frequency, TF over GST control) with ETS2; 1.07 fold enrichment (6-mer frequency, TF over GST control) with SPDEF; 1.13 fold enrichment (6-mer frequency, TF over GST control) with ETV7.
